Data from the supplement of paper PMC10849652.
Of roughly 8,800 targets only a part is listed; those with a hit were picked by preference. About 0.5% of all pairs of compound and target were hits.

Assays:
Assay in all cases: log2 fold change, soluble protein after heating vs DMSO (PISA); higher = thermal stabilisation; K562 lysate, 10 uM; active = over 0.2 and 3.5 SD of the protein, either way, in both replicates (recomputed)
[1] = compound: C#Cc1cccc(Nc2ncnc3cc(OCCOC)c(OCCOC)cc23)c1 [erlotinib]
Summary of the method: (§1)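 Values give the log-two fold change in thermal stability against solvent controls, from duplicates. Crude K562 extract at 1 mg/mL protein, made by dounce homogenisation in PBS pH 7.4 with 1 mM MgCl2, was treated with 10 μM compound for 30 min. After 3 min heating across 48°C-58°C, aliquots were pooled, adjusted to 0.5% NP-40 at 4°C and centrifuged at 21,000xg for 90 min. The supernatant was measured by TMTpro 16plex LC-MS/MS with channel sums equalised.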

[2] = compound: C/C(=N\NC(=O)C1=CC(=CC=C1)S(=O)(=O)N2CCOCC2)/C3=C(C=CC(=C3)Cl)O
Summary of the method: as §1

[3] = compound: C1=CC(=CC=C1C2=NC3=C(N2)C=C(C=C3)C(=O)N)OC4=CC=C(C=C4)Cl
Summary of the method: as §1

[4] = compound: C1=CC2=C(C=CC(=C2)/C=C\3/C(=O)NC(=NCC4=CC=CS4)S3)N=C1
Summary of the method: as §1

[5] = compound: C1=CC2=NC=CN=C2C=C1/C=C/3\C(=O)NC(=O)S3
Summary of the method: as §1

[6] = compound: C1=CC=C(C=C1)C2=NC(=C(N2)C3=CC=NC=C3)C4=CC(=C(C=C4)Cl)O
Summary of the method: as §1

[7] = compound: C1=CC=C2C(=C1)C3=NNC4=CC=CC(=C43)C2=O
Summary of the method: as §1

[8] = compound: C1CCN(C1)C(=O)NC2=CC=CC(=C2)NC3=NC=C(C(=N3)NCCC4=CN=CN4)Br
Summary of the method: as §1

[9] = compound: C1CN(CCC1(CC2=CC=C(C=C2)Cl)N)C3=NC=NC4=C3C=CN4
Summary of the method: as §1

[10] = compound: C1COCCN1CCN2C3=CC=CC=C3N=C2NC(=O)C4=CC(=CC=C4)[N+](=O)[O-] [IRAK-1-4 Inhibitor I]
Summary of the method: as §1

[11] = compound: C=CC(=O)N1CCC[C@@H](n2nc(-c3ccc(Oc4ccccc4)cc3)c3c(N)ncnc32)C1 [ibrutinib]
Summary of the method: as §1

[12] = compound: CC(=O)c1cnc2ccc(-c3cc(Cl)c(O)c(Cl)c3)nc2c1N[C@H]1CC[C@H](CN(C)C)CC1
Summary of the method: as §1

[13] = compound: CC(C)(C)Cn1c(N)nc2ccc(-c3[nH]c(C(C)(C)C)nc3-c3ccc(F)cc3)nc21 [ralimetinib]
Summary of the method: as §1

[14] = compound: CC(C)(O)CC(=O)NCCn1ccc2ncnc(Nc3ccc(Oc4cccc(C(F)(F)F)c4)c(Cl)c3)c21
Summary of the method: as §1

[15] = compound: CC(C)C1=C2N=C(C=C(N2N=C1)NCC3=CC=CC=C3)NCCCCCCN
Summary of the method: as §1

[16] = compound: CC1=C(C(CC(=O)N1)C2=CC=C(C=C2)C(F)(F)F)C(=O)NC3=C(C=C4C(=C3)C=NN4)F
Summary of the method: as §1

[17] = compound: CC1=C(C2=C(C=C1)C(=O)C3=CC=CC=C3N2CCCN)C
Summary of the method: as §1

[18] = compound: CC1=C(C=C(C=C1)NC(=O)C2=CC(=CC=C2)C(C)(C)C#N)NC3=CC4=C(C=C3)N=CN(C4=O)C
Summary of the method: as §1

[19] = compound: CC1=C(C=C(C=C1)NC(=O)C2=CC(=CC=C2)N(C)C)NC(=O)C3=CC=C(C=C3)O
Summary of the method: as §1

[20] = compound: CC1=CC=C(C=C1)SC2=C3C=C(SC3=CN=C2)C(=O)N
Summary of the method: as §1

Measured: log2 fold change

DHRS11 (UniProt Q6UWP2)
Sequence of UniProt Q6UWP2 (Q6UWP2 whole entry, looked up): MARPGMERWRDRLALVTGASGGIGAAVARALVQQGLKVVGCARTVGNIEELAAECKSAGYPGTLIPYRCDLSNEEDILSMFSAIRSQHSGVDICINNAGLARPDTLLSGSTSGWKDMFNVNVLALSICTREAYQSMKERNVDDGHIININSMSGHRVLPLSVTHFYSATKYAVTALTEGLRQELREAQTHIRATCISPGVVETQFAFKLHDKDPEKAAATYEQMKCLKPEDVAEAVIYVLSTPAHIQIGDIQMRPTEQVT
inactive: [1] 0.054 | [2] -0.017 | [3] -0.004 | [4] 0.017 | [5] -0.006 | [6] -0.015 | [7] -0.008 | [8] -0.041 | [9] 0.042 | [10] -0.02 | [11] 0.028 | [12] -0.008 | [13] 0.028 | [14] -0.014 | [15] 0.048 | [16] -0.005 | [17] -0.029 | [18] 0.007 | [19] 0.015 | [20] 0.03

DDB2 (UniProt Q92466)
inactive: [1] -0.007 | [2] -0.028 | [3] 0.07 | [4] 0.052 | [5] 0.064 | [6] -0.024 | [7] 0 | [8] -0.075 | [9] -0.041 | [10] 0.026 | [11] 0.075 | [12] -0.016 | [13] 0.009 | [14] -0.033 | [15] -0.007 | [16] 0.091 | [17] -0.003 | [18] 0.009 | [19] 0 | [20] 0.01

CXXC1 isoform 2 (UniProt Q9P0U4)
Sequence of UniProt Q9P0U4 (Q9P0U4 whole entry, looked up): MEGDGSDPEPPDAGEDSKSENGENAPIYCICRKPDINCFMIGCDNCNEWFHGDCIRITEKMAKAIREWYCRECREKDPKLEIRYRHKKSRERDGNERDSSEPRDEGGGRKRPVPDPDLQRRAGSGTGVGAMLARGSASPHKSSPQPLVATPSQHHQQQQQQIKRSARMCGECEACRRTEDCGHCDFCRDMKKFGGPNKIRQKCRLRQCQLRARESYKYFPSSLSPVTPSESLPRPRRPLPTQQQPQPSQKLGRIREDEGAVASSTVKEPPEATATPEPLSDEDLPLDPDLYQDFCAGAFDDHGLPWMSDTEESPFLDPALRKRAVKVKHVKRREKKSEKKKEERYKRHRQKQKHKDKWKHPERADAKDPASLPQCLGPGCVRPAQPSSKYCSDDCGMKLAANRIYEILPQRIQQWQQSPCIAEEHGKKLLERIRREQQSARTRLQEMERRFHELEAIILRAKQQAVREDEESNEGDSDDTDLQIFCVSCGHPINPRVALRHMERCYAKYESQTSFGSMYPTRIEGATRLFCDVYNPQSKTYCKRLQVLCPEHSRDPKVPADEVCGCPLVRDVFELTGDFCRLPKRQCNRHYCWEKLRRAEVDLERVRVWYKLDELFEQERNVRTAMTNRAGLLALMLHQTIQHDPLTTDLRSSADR
inactive: [1] 0.02 | [2] -0.031 | [3] -0.051 | [4] 0.029 | [5] -0.085 | [6] -0.036 | [7] -0.088 | [8] 0.082 | [9] 0.04 | [10] 0.059 | [11] -0.034 | [12] -0.078 | [13] 0.013 | [14] -0.089 | [15] -0.005 | [16] -0.01 | [17] 0.082 | [18] 0.004 | [19] 0.061 | [20] -0.155

CSNK2A1 (UniProt P68400)
inactive: [1] 0.005 | [2] -0.111 | [3] -0.02 | [4] 0.225 | [6] 0.017 | [7] 0.219 | [8] 0.112 | [9] -0.02 | [10] 0 | [11] -0.041 | [13] 0.002 | [14] -0.028 | [15] -0.054 | [16] -0.039 | [17] 0.158 | [18] -0.078 | [19] -0.01 | [20] 0.002
active: [5] 0.356 | [12] 0.468

CTPS1 (UniProt P17812)
inactive: [1] -0.002 | [2] 0.011 | [3] -0.027 | [4] -0.009 | [5] 0.005 | [6] -0.013 | [7] -0.011 | [8] -0.007 | [9] -0.007 | [10] -0.001 | [11] -0.045 | [12] 0.01 | [13] -0.017 | [14] -0.015 | [15] -0.022 | [16] -0.012 | [17] 0.024 | [18] 0.004 | [19] 0.017 | [20] 0.02

CYP24A1 (UniProt Q07973)
Sequence of UniProt Q07973 (Q07973 whole entry, looked up): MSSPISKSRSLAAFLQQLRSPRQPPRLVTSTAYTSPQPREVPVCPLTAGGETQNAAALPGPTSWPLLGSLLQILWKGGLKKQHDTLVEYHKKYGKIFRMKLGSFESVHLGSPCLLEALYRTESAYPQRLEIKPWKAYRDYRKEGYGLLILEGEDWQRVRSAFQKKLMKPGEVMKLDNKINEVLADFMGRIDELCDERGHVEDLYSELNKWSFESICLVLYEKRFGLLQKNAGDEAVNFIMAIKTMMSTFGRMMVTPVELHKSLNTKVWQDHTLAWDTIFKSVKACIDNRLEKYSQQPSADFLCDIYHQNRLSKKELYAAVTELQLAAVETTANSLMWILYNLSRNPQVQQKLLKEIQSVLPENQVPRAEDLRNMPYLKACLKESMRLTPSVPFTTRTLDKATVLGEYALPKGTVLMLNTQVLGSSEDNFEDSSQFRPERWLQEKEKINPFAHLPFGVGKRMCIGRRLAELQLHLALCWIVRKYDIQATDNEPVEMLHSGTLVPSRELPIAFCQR
inactive: [1] 0.015 | [2] 0.058 | [3] 0.148 | [4] -0.09 | [5] -0.083 | [6] -0.008 | [7] -0.135 | [8] -0.05 | [9] -0.011 | [10] 0.07 | [11] 0.01 | [12] -0.036 | [13] -0.03 | [14] -0.159 | [15] 0.019 | [16] -0.05 | [17] -0.051 | [18] 0.183 | [19] 0.007 | [20] -0.067

DDX39A (UniProt O00148)
Sequence of UniProt O00148 (O00148 whole entry, looked up): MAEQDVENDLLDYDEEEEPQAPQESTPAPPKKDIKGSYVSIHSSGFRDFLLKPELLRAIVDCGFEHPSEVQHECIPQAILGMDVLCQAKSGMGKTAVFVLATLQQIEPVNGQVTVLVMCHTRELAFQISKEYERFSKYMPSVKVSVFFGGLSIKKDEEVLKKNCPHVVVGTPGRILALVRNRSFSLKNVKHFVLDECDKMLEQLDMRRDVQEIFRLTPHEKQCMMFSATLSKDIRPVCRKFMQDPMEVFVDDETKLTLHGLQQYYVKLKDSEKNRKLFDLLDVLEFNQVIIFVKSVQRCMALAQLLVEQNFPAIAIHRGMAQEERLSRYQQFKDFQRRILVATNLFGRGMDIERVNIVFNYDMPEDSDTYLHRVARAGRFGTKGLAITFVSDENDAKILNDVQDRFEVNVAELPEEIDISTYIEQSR
inactive: [1] 0.023 | [2] -0.095 | [3] -0.045 | [4] -0.001 | [5] -0.003 | [6] 0.008 | [7] -0.026 | [8] -0.02 | [9] 0.009 | [10] 0.014 | [11] -0.005 | [12] 0.062 | [13] -0.009 | [14] 0.029 | [15] 0.022 | [16] 0 | [17] 0.009 | [18] -0.032 | [19] -0.016 | [20] -0.004

DCTN1 (UniProt Q14203)
inactive: [1] 0.007 | [2] -0.001 | [3] -0.001 | [4] -0.001 | [5] 0.019 | [6] -0.001 | [7] -0.023 | [8] 0 | [9] -0.003 | [10] -0.005 | [11] -0.005 | [12] 0.01 | [13] 0.013 | [14] -0.02 | [15] -0.006 | [16] 0.001 | [17] 0.011 | [18] -0.013 | [19] 0.009 | [20] 0.011

COTL1 (UniProt Q14019)
inactive: [1] -0.012 | [2] 0.04 | [3] 0.013 | [4] -0.006 | [5] -0.02 | [6] 0 | [7] 0.004 | [8] 0.022 | [9] 0.008 | [10] -0.03 | [11] 0.038 | [12] 0.001 | [13] -0.025 | [14] 0.049 | [15] -0.007 | [16] -0.055 | [17] 0.02 | [18] -0.019 | [19] -0.015 | [20] -0.004

CNDP2 (UniProt Q96KP4)
inactive: [1] -0.016 | [2] 0.004 | [3] 0.02 | [4] -0.038 | [5] -0.009 | [6] -0.022 | [7] 0.007 | [8] 0.039 | [9] 0.041 | [10] 0.051 | [11] 0.013 | [12] -0.027 | [13] 0.024 | [14] -0.049 | [15] -0.011 | [16] -0.005 | [17] -0.02 | [18] 0.023 | [19] 0 | [20] -0.035

DAZAP1 (UniProt Q96EP5)
Sequence of UniProt Q96EP5 (Q96EP5 whole entry, looked up): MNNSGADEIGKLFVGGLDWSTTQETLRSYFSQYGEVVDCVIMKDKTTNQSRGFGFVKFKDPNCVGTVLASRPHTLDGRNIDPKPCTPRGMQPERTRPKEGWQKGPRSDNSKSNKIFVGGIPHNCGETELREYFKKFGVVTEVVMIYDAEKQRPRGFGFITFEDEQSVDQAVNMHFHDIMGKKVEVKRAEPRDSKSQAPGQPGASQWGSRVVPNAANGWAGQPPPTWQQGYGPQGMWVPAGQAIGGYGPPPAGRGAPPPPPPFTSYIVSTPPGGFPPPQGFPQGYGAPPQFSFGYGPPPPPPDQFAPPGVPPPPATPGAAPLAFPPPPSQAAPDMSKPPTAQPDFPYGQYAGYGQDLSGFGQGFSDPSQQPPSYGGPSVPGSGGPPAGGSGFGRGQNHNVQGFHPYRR
inactive: [1] -0.017 | [2] 0.008 | [3] 0.03 | [4] 0.023 | [5] 0.026 | [6] 0.017 | [7] -0.047 | [8] 0.02 | [9] -0.004 | [10] 0.012 | [11] -0.031 | [12] -0.011 | [13] -0.124 | [14] 0.133 | [15] -0.023 | [16] -0.062 | [17] -0.015 | [19] -0.031 | [20] -0.009
active: [18] -0.359

CSNK2B (UniProt P67870)
inactive: [1] 0.045 | [2] -0.107 | [3] -0.039 | [4] 0.151 | [6] -0.012 | [7] 0.198 | [8] 0.145 | [9] 0.041 | [10] 0.021 | [11] -0.004 | [13] 0.003 | [14] -0.013 | [15] 0 | [16] -0.054 | [17] 0.114 | [18] -0.004 | [19] -0.015 | [20] -0.016
active: [5] 0.33 | [12] 0.408

COMT (UniProt P21964)
inactive: [1] 0.031 | [2] -0.03 | [3] -0.01 | [4] 0.011 | [5] -0.029 | [6] 0.001 | [7] 0.043 | [8] -0.024 | [9] -0.033 | [10] 0.019 | [11] 0.01 | [12] 0.019 | [13] 0.01 | [14] 0.016 | [15] 0.009 | [16] -0.045 | [17] 0.002 | [18] 0.031 | [19] 0.019 | [20] 0.01

DNAJC1 (UniProt Q96KC8)
Sequence of UniProt Q96KC8 (Q96KC8 whole entry, looked up): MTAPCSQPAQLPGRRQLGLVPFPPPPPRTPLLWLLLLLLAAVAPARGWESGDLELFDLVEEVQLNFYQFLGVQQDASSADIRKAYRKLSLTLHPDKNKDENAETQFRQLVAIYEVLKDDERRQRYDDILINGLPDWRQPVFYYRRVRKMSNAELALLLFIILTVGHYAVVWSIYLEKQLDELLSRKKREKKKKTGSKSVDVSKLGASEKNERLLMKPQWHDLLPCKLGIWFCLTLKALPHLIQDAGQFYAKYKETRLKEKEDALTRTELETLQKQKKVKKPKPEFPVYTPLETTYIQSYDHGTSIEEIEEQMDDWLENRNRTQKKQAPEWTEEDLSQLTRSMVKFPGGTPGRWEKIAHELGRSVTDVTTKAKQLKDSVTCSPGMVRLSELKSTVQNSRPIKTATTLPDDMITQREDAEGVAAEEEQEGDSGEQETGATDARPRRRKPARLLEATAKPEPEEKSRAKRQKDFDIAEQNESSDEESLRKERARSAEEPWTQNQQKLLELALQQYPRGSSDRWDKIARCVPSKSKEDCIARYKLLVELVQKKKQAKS
inactive: [1] -0.018 | [2] -0.011 | [3] -0.159 | [4] -0.053 | [5] 0.032 | [6] -0.044 | [7] -0.039 | [8] -0.011 | [9] 0.017 | [10] 0.013 | [11] -0.018 | [12] 0.018 | [13] -0.007 | [14] -0.048 | [15] -0.014 | [16] 0.019 | [17] 0.019 | [18] -0.009 | [19] 0.032 | [20] 0.011

DOCK10 (UniProt Q96BY6)
Sequence of UniProt Q96BY6 (Q96BY6 whole entry, looked up): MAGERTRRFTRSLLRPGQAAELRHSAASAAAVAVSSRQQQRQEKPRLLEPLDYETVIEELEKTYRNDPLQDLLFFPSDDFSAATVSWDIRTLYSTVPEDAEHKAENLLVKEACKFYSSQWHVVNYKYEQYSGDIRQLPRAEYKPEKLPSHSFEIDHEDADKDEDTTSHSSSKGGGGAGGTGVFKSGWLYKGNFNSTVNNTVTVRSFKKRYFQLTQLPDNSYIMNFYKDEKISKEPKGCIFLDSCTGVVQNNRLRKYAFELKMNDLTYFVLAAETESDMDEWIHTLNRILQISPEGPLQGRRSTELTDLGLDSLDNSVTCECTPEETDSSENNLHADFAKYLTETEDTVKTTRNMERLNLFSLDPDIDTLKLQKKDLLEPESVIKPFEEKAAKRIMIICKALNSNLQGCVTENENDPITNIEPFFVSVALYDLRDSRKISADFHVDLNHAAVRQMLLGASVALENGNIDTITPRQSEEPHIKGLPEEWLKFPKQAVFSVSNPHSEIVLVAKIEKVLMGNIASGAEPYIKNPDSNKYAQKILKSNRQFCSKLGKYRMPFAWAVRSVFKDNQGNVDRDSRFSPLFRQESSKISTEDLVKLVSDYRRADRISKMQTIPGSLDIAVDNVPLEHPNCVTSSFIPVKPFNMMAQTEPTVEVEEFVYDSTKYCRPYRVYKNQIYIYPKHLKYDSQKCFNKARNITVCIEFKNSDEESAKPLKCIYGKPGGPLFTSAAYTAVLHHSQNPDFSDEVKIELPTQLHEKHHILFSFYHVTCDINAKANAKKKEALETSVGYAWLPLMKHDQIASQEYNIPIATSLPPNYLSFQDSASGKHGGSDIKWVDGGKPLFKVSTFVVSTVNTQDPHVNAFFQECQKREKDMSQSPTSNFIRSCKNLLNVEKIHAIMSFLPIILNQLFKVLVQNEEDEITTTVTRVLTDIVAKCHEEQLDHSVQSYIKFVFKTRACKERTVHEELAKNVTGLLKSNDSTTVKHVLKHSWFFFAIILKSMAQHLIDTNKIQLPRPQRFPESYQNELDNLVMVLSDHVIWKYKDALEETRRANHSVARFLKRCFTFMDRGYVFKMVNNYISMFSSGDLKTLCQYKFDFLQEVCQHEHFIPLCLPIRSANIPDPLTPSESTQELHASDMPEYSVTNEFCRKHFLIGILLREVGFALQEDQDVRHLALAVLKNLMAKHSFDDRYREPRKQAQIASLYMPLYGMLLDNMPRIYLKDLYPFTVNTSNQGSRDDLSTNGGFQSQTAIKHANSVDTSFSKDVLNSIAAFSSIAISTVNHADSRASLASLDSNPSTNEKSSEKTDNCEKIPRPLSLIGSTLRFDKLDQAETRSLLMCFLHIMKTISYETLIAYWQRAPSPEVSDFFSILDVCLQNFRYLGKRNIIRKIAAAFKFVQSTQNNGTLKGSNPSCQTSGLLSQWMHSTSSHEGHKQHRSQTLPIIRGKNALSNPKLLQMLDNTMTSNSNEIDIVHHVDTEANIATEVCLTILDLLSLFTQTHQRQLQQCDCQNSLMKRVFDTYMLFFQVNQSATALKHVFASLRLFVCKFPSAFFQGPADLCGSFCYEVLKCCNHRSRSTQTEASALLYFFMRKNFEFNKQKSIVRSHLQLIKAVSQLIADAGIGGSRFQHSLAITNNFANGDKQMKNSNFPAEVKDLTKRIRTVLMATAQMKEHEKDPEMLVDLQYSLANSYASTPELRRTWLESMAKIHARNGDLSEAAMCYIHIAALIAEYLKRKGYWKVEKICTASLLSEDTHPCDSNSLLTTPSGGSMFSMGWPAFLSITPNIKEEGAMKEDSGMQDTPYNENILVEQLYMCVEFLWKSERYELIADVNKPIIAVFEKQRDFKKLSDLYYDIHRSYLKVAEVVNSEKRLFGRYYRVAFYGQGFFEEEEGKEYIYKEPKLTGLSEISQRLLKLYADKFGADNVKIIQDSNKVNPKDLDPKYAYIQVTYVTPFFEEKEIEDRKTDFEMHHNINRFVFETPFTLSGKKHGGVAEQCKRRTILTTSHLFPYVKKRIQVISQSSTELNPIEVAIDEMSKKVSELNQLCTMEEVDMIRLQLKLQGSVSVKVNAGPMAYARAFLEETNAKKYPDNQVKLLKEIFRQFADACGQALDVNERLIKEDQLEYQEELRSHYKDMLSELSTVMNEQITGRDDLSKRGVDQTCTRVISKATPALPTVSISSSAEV
inactive: [1] -0.23 | [2] -0.191 | [3] -0.03 | [4] 0.007 | [5] -0.094 | [6] -0.048 | [7] -0.034 | [8] -0.064 | [9] -0.028 | [10] -0.017 | [11] -0.151 | [12] 0.02 | [13] -0.001 | [14] -0.008 | [15] -0.084 | [16] -0.161 | [17] 0.008 | [18] 0.246 | [19] -0.045 | [20] 0.022

CNOT6L (UniProt Q96LI5)
inactive: [1] -0.011 | [2] 0 | [3] 0.007 | [4] -0.02 | [5] 0.007 | [6] -0.04 | [7] -0.042 | [8] -0.018 | [9] -0.012 | [10] 0.002 | [11] 0.02 | [12] 0.015 | [13] 0.037 | [14] -0.06 | [15] -0.05 | [16] 0.064 | [17] -0.07 | [18] 0.008 | [19] -0.041 | [20] 0.016
